From PubChem BioAssay (NCATS) come the findings set out here.

Common to all, as to assay: qHTS profiling for inhibitors of Plasmodium falciparum proliferation (AID 504749); also: nearly all actives have a fitted effect of over 60% in size
Holding throughout (conditions): P. falciparum in erythrocytes, SYBR Green DNA, 72 h; series mostly up to 28.7 µM
In general terms: qHTS replaces the single test concentration by a dilution series.

The subject of one assay is CP217. An outline of the steps: (§1)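 Fluorescence of SYBR Green-bound parasite DNA, read at 485/535 nm, served as the growth measure. Infected erythrocytes were cultured with compound 72 h; artemisinin (0.29 uM) and DMSO wells defined the normalization range.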
Another assay relates to CP237. An outline of the steps:
as §1

The subject of the next assay is CP238. The gist of the method: as §1
The next assay deals with CP247. An outline of the steps:
as §1

A further assay concerns CP250. An outline of the steps: as §1
In the next assay the test system is CP252. The gist of the method: as §1
The test system of the next assay is CP256. An outline of the steps:
as §1

The next assay deals with CP260. An outline of the steps:
as §1

A further assay has as its system CP262. The gist of the method: as §1
Another assay concerns CP265. The gist of the method: as §1
In the next assay the test system is CP268. The gist of the method:
as §1

The next assay deals with CP269. An outline of the steps:
as §1

In the next assay the test system is CP286. The gist of the method:
as §1

The subject of another assay is CP291. An outline of the steps:
as §1

Another assay relates to CP297. An outline of the steps: as §1
A further assay deals with CP305. The gist of the method:
as §1

In a further assay the test system is CP315. The gist of the method:
as §1

For the next assay, the system named is CP325. The gist of the method: as §1
The test system of another assay is CP329. The gist of the method:
as §1

The next assay deals with CP266. The gist of the method:
as §1

Inconclusive results are not listed. The source made the active and inactive calls. Calls follow the shape of the dose curve; as a rule, active = well fitted inhibition curve with a large enough effect; inconclusive = small, poorly fitted or top-dose-only effect; inactive = flat fitted curve, though single readings scatter.
Potency is read from the fitted curve at half-maximal effect.

As for `CN(C)CCc1ccc(O)cc1`, the Potency result in the assay on CP217, with CP237, in the assay with CP238, in the assay on CP247, in the assay on CP250 and in the assay with CP252 was “inactive” in each case. For the same molecule, the Potency result in the assay with CP256, in the assay on CP260, with CP262, in the assay with CP265, with CP268 and in the assay with CP269 was “inactive” in each case. The Potency entry in the assay on CP286, in the assay with CP291, in the assay on CP297, in the assay with CP305, in the assay with CP315 and in the assay on CP325 was “inactive” each time. Moreover, the Potency entry in the assay with CP329 is “inactive”.
Regarding `OCCOc1ccccc1`, the Potency entry in the assay with CP217, in the assay with CP237, in the assay on CP238, with CP247, with CP250 and in the assay with CP252 was “inactive” in each case. The Potency result with CP256, with CP260, in the assay on CP262, with CP265, in the assay with CP266 and in the assay with CP268 was “inactive” each time. In addition, the Potency result in the assay on CP269, in the assay on CP286, with CP291, in the assay on CP297, with CP305 and in the assay with CP315 was “inactive” in each case. For the same molecule, the Potency entry in the assay on CP325 and in the assay with CP329 was “inactive” in each case.
With `O=P1(NCCCl)OCCCN1CCCl` (stereo not given), the Potency entry in the assay on CP217, in the assay on CP237, in the assay on CP238, with CP247, in the assay on CP250 and in the assay with CP252 was “inactive” throughout. The Potency entry with CP256, in the assay with CP260, in the assay on CP262, with CP265, with CP266 and with CP268 was “inactive” each time. Besides, the Potency result in the assay on CP269, in the assay with CP286, in the assay on CP291, in the assay on CP297, in the assay with CP305 and in the assay with CP315 was “inactive” in each case. Also, the Potency entry with CP325 and in the assay on CP329 was “inactive” each time.
`NCC(CC(=O)O)c1ccc(Cl)cc1` (stereo not given): the Potency entry with CP217, in the assay with CP237, in the assay with CP238, with CP247, with CP250 and with CP252 was “inactive” throughout. Moreover, the Potency result with CP256, in the assay on CP260, with CP262, in the assay with CP265, in the assay with CP266 and in the assay with CP268 was “inactive” in each case. For the same molecule, the Potency result in the assay on CP269, in the assay on CP286, with CP291, with CP297, with CP305 and with CP315 was “inactive” throughout. Moreover, the Potency result in the assay with CP325 and in the assay with CP329 was “inactive” throughout.
In the case of `CC(C)(N)Cc1ccc(Cl)cc1`, the Potency entry in the assay on CP217, in the assay on CP238, in the assay on CP247, in the assay with CP250, with CP252 and in the assay on CP256 was “inactive” in each case. Also, the Potency entry with CP260, with CP262, with CP266, with CP269, in the assay on CP286 and in the assay with CP291 was “inactive” throughout. Besides, the Potency entry with CP315 and with CP325 was “inactive” throughout. For the same molecule, the Potency with CP237 was 8.91 µM (active).
Consider `CC[N+](CC)(CC)CC`, for which the Potency result with CP217, in the assay on CP237, with CP238, in the assay on CP247, in the assay on CP250 and in the assay on CP252 was “inactive” in each case. Moreover, the Potency result in the assay with CP256, in the assay on CP260, in the assay on CP262, in the assay on CP265, with CP266 and with CP268 was “inactive” in each case. For the same molecule, the Potency result in the assay with CP269, in the assay with CP286, with CP291, in the assay on CP297, in the assay with CP305 and with CP315 was “inactive” in each case. Further, the Potency entry with CP325 and in the assay with CP329 was “inactive” throughout.
Turning to `C#CCOC(C(=O)OCCN(C)C)(c1ccccc1)c1ccccc1`, the Potency result in the assay with CP217, in the assay with CP237, in the assay with CP238, with CP247, in the assay on CP250 and in the assay on CP252 was “inactive” each time. Besides, the Potency result in the assay on CP256, in the assay on CP260, in the assay with CP262, with CP265, in the assay on CP266 and in the assay with CP268 was “inactive” throughout. For the same molecule, the Potency result with CP269, in the assay with CP286, in the assay with CP291, in the assay with CP297, with CP305 and in the assay on CP315 was “inactive” each time. Further, the Potency result in the assay with CP325 and in the assay on CP329 was “inactive” throughout.
As for `Oc1ccccc1-c1ccccc1`, the Potency entry in the assay on CP217, in the assay on CP237, in the assay with CP238, with CP247, in the assay with CP250 and in the assay on CP252 was “inactive” in each case. Further, the Potency result with CP256, in the assay with CP260, with CP262, in the assay on CP265, in the assay on CP266 and in the assay on CP268 was “inactive” in each case. The Potency entry in the assay with CP269, in the assay on CP286, with CP291, with CP297, with CP305 and in the assay on CP315 was “inactive” each time. Also, the Potency entry in the assay with CP325 and in the assay with CP329 was “inactive” throughout.
For `CCN(C(C)=O)c1cccc(-c2ccnc3c(C#N)cnn23)c1`, the Potency entry with CP217, in the assay with CP237, in the assay with CP238, with CP247, with CP250 and in the assay on CP252 was “inactive” throughout. Besides, the Potency result in the assay with CP256, in the assay with CP260, in the assay with CP262, in the assay with CP265, in the assay on CP266 and in the assay on CP268 was “inactive” in each case. Also, the Potency result in the assay with CP269, in the assay with CP286, in the assay with CP291, in the assay with CP305, with CP315 and in the assay with CP325 was “inactive” each time. Also, in the assay with CP329, the Potency entry is “inactive”.
As for `NP(N)(=O)NC(=O)c1ccc(F)cc1`, the Potency entry with CP217, in the assay on CP237, in the assay with CP238, in the assay with CP247, in the assay on CP250 and in the assay with CP252 was “inactive” each time. Also, the Potency result in the assay with CP256, in the assay with CP260, with CP262, in the assay on CP265, with CP266 and with CP268 was “inactive” each time. Besides, the Potency result in the assay on CP269, in the assay on CP286, in the assay with CP291, with CP297, in the assay with CP305 and in the assay on CP315 was “inactive” in each case. Besides, the Potency entry in the assay with CP325 and with CP329 was “inactive” throughout.
`Cn1c(CCCC(=O)O)nc2cc(N(CCCl)CCCl)ccc21`: the Potency entry in the assay on CP217, in the assay on CP237, in the assay on CP238, with CP247, with CP250 and in the assay with CP252 was “inactive” each time. The Potency result in the assay on CP256, in the assay on CP260, in the assay on CP262, in the assay on CP265, in the assay on CP266 and in the assay with CP268 was “inactive” each time. For the same molecule, the Potency entry in the assay on CP269, with CP286, in the assay with CP291, with CP297, in the assay on CP305 and with CP315 was “inactive” throughout. The Potency result with CP325 and in the assay on CP329 was “inactive” each time.
For `C=C(C)[C@H]1Cc2c(ccc3c2O[C@@H]2COc4cc(OC)c(OC)cc4[C@@H]2C3=O)O1`, the Potency entry with CP217, in the assay on CP237, with CP238, in the assay with CP247, with CP250 and with CP252 was “inactive” throughout. The Potency entry in the assay on CP256, in the assay on CP260, in the assay on CP265, with CP266, with CP268 and with CP286 was “inactive” throughout. The Potency entry in the assay with CP297, in the assay on CP305, in the assay with CP315, with CP325 and in the assay on CP329 was “inactive” in each case.
For the molecule `CC[C@@H](CO)NC(=O)[C@@H]1C=C2c3cccc4[nH]cc(c34)C[C@H]2N(C)C1`, the Potency entry in the assay with CP217, in the assay on CP237, in the assay with CP238, with CP247, in the assay on CP250 and with CP252 was “inactive” each time. Also, the Potency result with CP256, with CP260, with CP262, in the assay with CP265, in the assay with CP266 and in the assay on CP268 was “inactive” each time. Moreover, the Potency entry with CP269, with CP286, in the assay on CP291, in the assay on CP297, in the assay on CP305 and in the assay with CP315 was “inactive” in each case. Besides, the Potency result in the assay with CP325 and with CP329 was “inactive” throughout.
Regarding `CC1OC(C)OC(C)O1` (stereo not given), the Potency result in the assay on CP217, in the assay on CP237, in the assay on CP238, with CP247, with CP250 and in the assay on CP252 was “inactive” throughout. Moreover, the Potency result with CP256, with CP260, in the assay with CP262, with CP265, with CP266 and in the assay with CP268 was “inactive” in each case. In addition, the Potency result in the assay with CP269, in the assay on CP286, with CP291, with CP297, in the assay on CP305 and with CP315 was “inactive” each time. Also, the Potency result in the assay with CP325 and in the assay with CP329 was “inactive” in each case.
